# From PubChem BioAssay
# HEK293 cAMP ctrl: counter-screen for TSHR agonists: cAMP increase in parental HEK293. parental HEK293 CNG cAMP sensor, membrane potential fluorescence. Potency, µM (titrated, usually from 57.1 µM), without a hit: at the highest dose activation, hits mostly activators. hit rate 2.5% among 73,000. AID 938; active = well fitted activation curve with a large enough effect; inconclusive = small, poorly fitted or top-dose-only effect; inactive = no such curve, though single readings can be large or run the other way; note: % of control where 0% means no effect; nearly all actives have a fitted effect of over 55% in size
#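 Parental HEK 293 cells stably expressing a cAMP-gated CNG channel were loaded with membrane potential dye containing 100 uM RO 20-1724 for 60 min. Compound added for 30 min; depolarization read as fluorescence intensity at 590 nm.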
# TSHR agonist: activates the human thyroid stimulating hormone receptor. P16473. HEK293-CNG-TSHR cells (CNG channel as cAMP sensor), membrane potential dye, cAMP. Potency, µM (series often up to 57.1 µM), for inactives: at the highest dose activation, most hits filed as activators. hit rate 0.48% among 73,000; active = well fitted activation curve with a large enough effect in the main read-out, with a control signal flat, not every such curve was filed as active; inconclusive = small, poorly fitted or top-dose-only effect, or a change in a side signal; inactive = no such curve, though single readings can be large or run the other way; % of control where 0% means no effect;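 note: the control signal comes from parental cells without the receptor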
# Target sequence (P16473 whole entry, looked up): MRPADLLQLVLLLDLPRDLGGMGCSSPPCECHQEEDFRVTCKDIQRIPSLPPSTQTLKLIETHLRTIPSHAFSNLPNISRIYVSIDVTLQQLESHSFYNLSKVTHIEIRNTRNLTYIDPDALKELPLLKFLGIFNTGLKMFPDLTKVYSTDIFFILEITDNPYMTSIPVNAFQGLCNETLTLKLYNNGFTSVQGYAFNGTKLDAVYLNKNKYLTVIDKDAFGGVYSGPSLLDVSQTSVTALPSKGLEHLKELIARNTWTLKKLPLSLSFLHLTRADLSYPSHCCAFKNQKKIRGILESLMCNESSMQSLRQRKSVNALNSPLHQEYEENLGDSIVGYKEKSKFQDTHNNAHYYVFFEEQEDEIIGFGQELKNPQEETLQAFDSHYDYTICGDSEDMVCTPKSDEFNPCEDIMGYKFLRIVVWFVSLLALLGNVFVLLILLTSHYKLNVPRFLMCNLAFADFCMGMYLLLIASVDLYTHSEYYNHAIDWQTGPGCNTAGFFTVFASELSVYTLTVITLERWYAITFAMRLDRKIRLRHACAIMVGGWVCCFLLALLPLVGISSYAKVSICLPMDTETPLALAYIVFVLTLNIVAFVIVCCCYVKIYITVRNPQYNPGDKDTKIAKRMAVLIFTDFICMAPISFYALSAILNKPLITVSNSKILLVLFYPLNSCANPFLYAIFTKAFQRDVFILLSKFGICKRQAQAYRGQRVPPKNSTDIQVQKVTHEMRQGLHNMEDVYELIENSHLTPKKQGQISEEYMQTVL
#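 HEK 293 cells stably expressing TSHR and a cAMP-gated CNG channel; parental CNG-only cells as counterscreen. Cells preloaded 60 min with membrane potential dye plus 100 uM RO 20-1724, then compound 30 min; fluorescence read at 590 nm.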
# PK Bst: alters activity of Bacillus stearothermophilus pyruvate kinase; purified pyruvate kinase, luminescence ATP production; ribose 5-phosphate activator present at AC10; Potency, µM; hit rate 1.2% among 51,000; AID 361; in the data active = potency below about 11 µM; inconclusive = mostly about 12 µM to 25 µM;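 the screen sought inhibitors and activators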;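 note: scaled between full activation by ribose 5 phosphate and full inhibition by luteolin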
# GBA mod: alters purified human glucocerebrosidase activity | P04062 | purified enzyme, resorufin glucoside fluorescence (screen aimed at inhibitors), 20 min | Potency, µM | hit rate 1.1% among 48,000; in the data active = potency below about 15 µM; inconclusive = mostly about 16 µM to 33 µM;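 note: the screen sought inhibitors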
#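 Wild-type enzyme at 0.2 nM final in 50mM citric acid/KH2PO4, 10mM sodium taurocholate, 0.01% tween-20, pH 5.9, with resorufin beta-D-glucopyranoside at 30 uM final. Compounds titrated, 20 min at RT, red fluorescence read; AC50 from titration.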
# Numbers without * were called inactive; i = inactive; ? = inconclusive; . = not tested or not shown; [ ] = dose if it differs, or a comment. Rows were chosen to be rich in hits. Some 4% of all compounds tested hit in one or more screens of this group. Potency is the fitted concentration of half-maximal effect.
SMILES,HEK293 cAMP ctrl,TSHR agonist,PK Bst,GBA mod
CC1=NCC[N@@+]1(CCc1ccccc1)Cc1ccccc1,8%[11.4 µM],3%[11.4 µM],.,.
Cc1cc(N2CCN(C)CC2)nc2ccc(NC(=O)CCC(=O)NCc3ccco3)cc12,1%,2%,>57,i
CC(=O)O[C@H]1C(=O)[C@]2(C)[C@H]([C@H](OC(=O)c3ccccc3)[C@@]3(O)C[C@H](OC(=O)[C@@H](O)[C@@H](NC(=O)c4ccccc4)c4ccccc4)C(C)=C1C3(C)C)[C@]1(OC(C)=O)CO[C@@H]1C[C@@H]2O,1%,0%,.,.
CN1CCc2nc(SCCOc3ccccc3)c(C#N)cc2C1,?,?,>57,10*
COc1ccc(C(=O)Nc2ccc(C)cn2)c(OC)c1,0%,-5%,0.33*,>77
Cc1cccc(C(=O)Nc2ccccc2C(=O)OCc2c(C)noc2C)c1,16µM*,?,>57,.
O=C(c1ccco1)c1cn(CC(=O)N2CCCc3ccccc32)c2ccccc12,25µM*,?,>57,>77
Cc1cc(N2CCOCC2)nc2ccc(NC(=O)CCC(=O)N3CCCC(C)C3)cc12 (stereo unspecified),3%,4%,.,1.2*
COCCN(CCOC)C(=O)c1ccc(Cc2nc3ccccc3[nH]2)cc1,-7%,1%,.,.
CC(=O)N1CCCc2cc(S(=O)(=O)N(C)CCC#N)ccc21,3%,-2%,>57,>77
Nc1nc(SCc2ccc([N+](=O)[O-])cc2)c2ncn([C@@H]3O[C@@H](CO)[C@@H](O)[C@H]3O)c2n1,-18%,2%,.,.
C=CC(=O)OCCOCCOC(=O)C=C,23%,?,.,.
Nc1cccc(-c2nc3ccc(N)cc3s2)c1,-6%,-8%,0.71*,.
Cc1ccc(NS(=O)(=O)c2cc(C(=O)O)ccc2Cl)cc1C,10%,7%,.,.
CCn1c(/N=C/c2c[nH]c3ccccc23)nc2ccccc21,11%,12%,2.7*,?
NCc1ccc(C(=O)O)cc1,-9%[11.4 µM],-5%[11.4 µM],.,.
Cn1cccc1C(=O)N1CCC2(CC1)CN(Cc1cc(C(F)(F)F)cc(C(F)(F)F)c1)C2,16µM*,?,.,.
CC(C)=N[C@H](C(=O)O)C(C)(C)S,7%[11.4 µM],17%[11.4 µM],.,.
OC(CCN1CCCCC1)(c1ccccc1)C1CCCCC1 (stereo unspecified),.,.,>26,.
COc1ccc2nccc(SCC(=O)O)c2c1,3%[11.4 µM],-2%[11.4 µM],.,.
O=C(O)c1ccc(C(=O)O)c(C(=O)O)c1.[NH-][C@@H]1CCCC[C@@H]1[NH-].[Pt],2%[11.4 µM],-2%[11.4 µM],.,.
CCn1c(=N)n(CC(=O)c2ccco2)c2ccccc21,6%,6%,.,13*
O=C1c2ccccc2C(=O)N1Cc1nc2ccccc2c(=O)n1CCCn1ccnc1,6%,-2%,.,.
O=C(O)C(F)(F)C(F)(F)C(F)(F)C(F)(F)C(=O)O,3%[11.4 µM],6%[11.4 µM],.,.
CC1CCc2sc3nc(NCc4ccco4)n4ncnc4c3c2C1 (stereo unspecified),2%,10%,i,>77
SMILES,HEK293 cAMP ctrl,TSHR agonist,PK Bst,GBA mod
Cn1c2ccccc2c2ncn(CCCN3CCOCC3)c(=O)c21,-6%,8%[11.4 µM],9.7*,>77
Nc1ncnc2nc[nH]c12.Nc1ncnc2nc[nH]c12.[Cl][Pt]([Cl])([Cl])[Cl],0%[11.4 µM],-4%[11.4 µM],.,.
O=c1c(CCc2ccccc2)nc2cnc(N3CCNCC3)nc2n1CCc1ccccc1,9%,0%,.,.
Cc1ccccc1-n1nnnc1SCc1csc(-c2ccccc2)n1,3.2µM*,?,>57,>77
CC1CCCCN1C(=O)Cn1cc(C(=O)c2ccco2)c2ccccc21 (stereo unspecified),?,?,>57,>77
Cn1c(=O)c2[nH]c(CCCCC(=O)O)nc2n(C)c1=O,3%[11.4 µM],5%[11.4 µM],.,.
COC(=O)c1ccc(Oc2nc(C)cc(Oc3ccccc3)n2)cc1,17%,11%,>57,>77
O=C(N[C@@H](c1ccccc1)[C@@H]1C[C@H]1C(=O)NCc1ccccc1)OCc1ccccc1,13µM*,?,.,.
O=C(O)c1ccc(OCc2ccccc2)c(Cl)c1,21%[11.4 µM],4%[11.4 µM],.,.
FC(F)(F)c1cc(-c2ccco2)nc(NCc2cccnc2)n1,25µM*,?,>57,.
Cn1c(=O)c(=O)n(C)c2cc(S(=O)(=O)Nc3ccc4c(c3)OCCO4)ccc21,11%,.,>57,>77
C#CCN1C(C)=C(C(=O)OC)[C@@H](c2cccc([N+](=O)[O-])c2)C(C(=O)OCC)=C1C,8%,.,.,.
COc1ccc(C)cc1NC(=O)c1cc2ccccc2o1,20µM*,?,>57,?
O=C(O)CCCn1nc(-c2ccccc2)c2ccccc21,0.16µM*,?,.,.
C#CCOC(=O)[C@H](N)CC(N)=O,4%[11.4 µM],-4%[11.4 µM],.,.
CCCn1c(-c2ccc(F)cc2)nc2c(N3CCN(Cc4nc(OC)cc(OC)n4)CC3)nc(C)nc21,16µM*,?,.,.
Cc1nc2cc(NC(=O)N3c4ccccc4CC3C)ccc2o1 (stereo unspecified),-1%,1%,?,>77
N#Cc1nc(-c2ccc(OCc3ccccc3)cc2)oc1NCc1ccco1,6%,1%,.,>77
CCC(=O)N1CCCc2cc(S(=O)(=O)N3CCN(c4ncccn4)CC3)ccc21,7%,4%,.,.
CC(C)Cn1nc(NS(=O)(=O)c2ccccc2)c2cc3ccccc3nc21,6%,.,4.2*,>77
Cc1cc(NC(=O)c2ccc3c(c2)OCCO3)no1,3%,-5%,3*,.
CSc1ncnc2c1ncn2CC(=O)[C@H]1CC[C@H]2[C@H]3CCC4=CC(=O)CC[C@@]4(C)[C@@H]3CC[C@@]12C,1%[11.4 µM],10%[11.4 µM],.,.
CN(C)c1nc(N2CCCCC2)nc(N2CCCCC2)n1,8%,0%,.,.
CCN(C1CCCCC1)S(=O)(=O)c1cn(C)c(=O)n(C)c1=O,3.2µM*,?,.,.
Cn1c(=O)c2c(nc(/C=C\c3cccc(Cl)c3)n2C)n(C)c1=O,-4%,6%,.,.
SMILES,HEK293 cAMP ctrl,TSHR agonist,PK Bst,GBA mod
Cc1ccsc1C(=O)OCc1csc(-c2ccccc2)n1,?,?,7.1*,>77
CCOC(=O)c1ccc(N2C(=O)c3n[nH]c(C)c3C2c2ccccc2)cc1 (stereo unspecified),32µM*,?,>57,>77
COc1ccccc1S(=O)(=O)Cc1ccc(C(=O)N2CCN(c3ccccc3)CC2)o1,19%,12%,>57,>77
COc1cc(-c2cc(C(=O)N3CCN(c4ccccn4)CC3)c3ccccc3n2)cc(OC)c1OC,0%,15%[11.4 µM],>57,15*
COc1ccc(C)cc1NC(=O)CCC(=O)Nc1ccc2nc(N3CCN(C)CC3)cc(C)c2c1,-3%,-8%,>57,9.5*
CCCCCC1NC(=O)NC1CCCCCC(=O)O (stereo unspecified),-2%,3%,.,.
Cc1ccc(-c2nc(CS(=O)(=O)CC(=O)N3CC(C)CC(C)C3)c(C)o2)cc1 (stereo unspecified),32µM*,?,.,.
